The list is not random: actives were taken first. Their share in the collection is about 0.9%.
RecA intein inh – Mtb RecA intein splicing inhibition | P9WHJ3 | cell-free RecA intein splicing, fluorescence | inhibition, % (no concentration beside the values) | 0.75% of 290,000 active | AID 2221; in the data active means inhibition above about 30%;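 further: 0% = vehicle wells and 100% = reference inhibitor control wells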
Target sequence (P9WHJ3 whole entry, looked up): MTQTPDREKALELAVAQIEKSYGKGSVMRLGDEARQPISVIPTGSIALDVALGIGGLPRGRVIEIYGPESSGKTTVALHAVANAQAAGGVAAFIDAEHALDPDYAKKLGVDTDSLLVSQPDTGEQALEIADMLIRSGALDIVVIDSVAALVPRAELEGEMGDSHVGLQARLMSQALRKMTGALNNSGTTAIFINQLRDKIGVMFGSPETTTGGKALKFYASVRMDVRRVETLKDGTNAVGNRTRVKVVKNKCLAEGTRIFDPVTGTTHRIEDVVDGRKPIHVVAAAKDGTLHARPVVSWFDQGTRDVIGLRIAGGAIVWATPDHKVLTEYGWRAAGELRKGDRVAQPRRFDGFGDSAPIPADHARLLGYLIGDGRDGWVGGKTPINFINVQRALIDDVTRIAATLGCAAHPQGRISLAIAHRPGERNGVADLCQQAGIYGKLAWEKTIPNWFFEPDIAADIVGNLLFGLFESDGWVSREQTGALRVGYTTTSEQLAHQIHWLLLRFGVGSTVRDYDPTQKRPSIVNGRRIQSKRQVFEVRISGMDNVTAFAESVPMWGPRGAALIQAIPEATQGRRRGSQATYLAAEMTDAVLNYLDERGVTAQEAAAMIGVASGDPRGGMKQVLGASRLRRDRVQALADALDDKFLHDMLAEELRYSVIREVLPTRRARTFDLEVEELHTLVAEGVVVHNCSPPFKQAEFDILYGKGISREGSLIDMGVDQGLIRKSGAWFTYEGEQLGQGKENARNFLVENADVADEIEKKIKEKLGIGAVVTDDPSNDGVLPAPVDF
Mtb BioA inh – blocks M. tuberculosis BioA enzyme activity; purified M. tuberculosis BioA enzyme, plate reader; inhibition, % at 9.99 µM; 0.096% of 360,000 active; in the data active means inhibition above about 40%
Rv3671c inh – inhibitors of M. tuberculosis serine protease Rv3671c; AID 2606; P9WHR9; 0.048% of 320,000 active; inhibition, % at 5.96 µM; in the data active means inhibition above about 38%;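 further: extracellular domain of Rv3671c used as enzyme; 0% = enzyme with DMSO and 100% = no enzyme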
FadD28 FP inh – blocks FadD28 binding to the bisubstrate probe | inhibition, % at 12.5 µM | 0.22% of 360,000 active | fluorescence polarization | AID 588549; in the data active means inhibition above about 8.5%, passing the limit was not always enough
TcdB GH inh – TcdB glycohydrolase inhibition. P18177. TcdB glycohydrolase enzymatic assay, plate reader. inhibition, % at 9.99 µM. 0.24% of 350,000 active; in the data active means inhibition above about 10%
Mtb UGM inh – blocks M. tuberculosis UGM enzyme. P9WIQ1. purified UGM, fluorescence polarization probe displacement. inhibition, % at 10 µM. 0.06% of 320,000 active; in the data active means inhibition above about 10%, passing the limit was not always enough
GFP chromophore – counter-screen GFP chromophore formation inhibition. EC50, µM. cell-free GFP chromophore formation, fluorescence. 83% of 2,100 active. shares compounds with RecA intein inh; call rule not given here
An asterisk follows results filed as active; nt = not tested or not shown.

SMILES	RecA intein inh	Mtb BioA inh	Rv3671c inh	FadD28 FP inh	TcdB GH inh	Mtb UGM inh	GFP chromophore
O=C(Nc1ccc2snnc2c1)N1CCCCC1	-2.1	nt	-2.3	-0.1	0.2	-0.8	nt
CCCCNC1=CC(=O)C(=O)c2ccccc21	97.2*	nt	-19.5	0.6	0.2	0.6	0.981*
CCC(=O)N1[C@H](CO)[C@@H]2c3ccccc3N(C(=O)c3cccc(OC)c3)C[C@@H]21	nt	-2.2	nt	nt	nt	nt	nt
COc1ccc(NC(=S)NC(NC(=O)c2ccccc2Cl)C(Cl)(Cl)Cl)c([N+](=O)[O-])c1 (stereo not given)	4.9	-1.1	-11.8	-2.7	0.6	1.9	nt
CCOC(=O)c1cc(C)sc1NC(=O)CSc1nnnn1C	0.1	2.0	9.2	-1.4	-7.7	-2.0	nt
CC(=O)Nc1ccc(S(=O)(=O)/N=C2\C(=O)c3ccccc3C([O-])=C2n2cc[n+](-c3ccccn3)c2)cc1	85.3*	-2.5	-97.5	1.2	0.8	5.5	6.15*
O=[N+]([O-])c1cc(C(F)(F)F)cc([N+](=O)[O-])c1NCCNC(=S)Nc1ccc(Cl)c(Cl)c1	30.3*	-1.5	-50.2	-3.6	0.3	1.1	>38
C/C(=C\c1ccccc1)C(=O)N1CCC=CC1=O	nt	nt	nt	nt	0.4	nt	nt
Cn1c(SCC(=O)NCC2CCCO2)ncc(C(=O)Nc2ccccc2)c1=O (stereo not given)	45.5*	-0.5	-1.7	-1.7	0.8	-1.1	>38
Cc1ccc2c(c1)c1c(n2CC(O)CN2CCCCCC2)CCCC1 (stereo not given)	44.2*	0.3	1.3	-1.8	0.3	-1.3	>38
CCCc1[nH]nc2c1C(CCC)C(C#N)=C(N)O2 (stereo not given)	63.9*	3.6	-8.0	-0.7	nt	3.6	34.8*
C[C@@H]1CN([C@H](C)CO)C(=O)c2cccc(NS(=O)(=O)c3ccccc3)c2O[C@H]1CN(C)C(=O)Nc1ccc(F)cc1	nt	-0.1	nt	nt	3.4	nt	nt
Oc1[nH]c2ccccc2c1N=NC(=S)N1CCOCC1	66.8*	-0.1	-15.6	-4.8	nt	2.0	>38
CCOC(=O)C1=C(C)NC2(O)c3ccccc3C(=O)C12O (stereo not given)	32.9*	0.1	-48.6	0.2	nt	1.7	27.7*
Cc1cc(NC(=O)CCS(=O)(=O)c2nc(-c3ccccc3)cc(C(F)(F)F)n2)no1	nt	10.0	0.3	-6.5	nt	1.4	nt
C[C@@H]1CN([C@@H](C)CO)C(=O)Cc2cc(NC(=O)Cc3cn(C)c4ccccc34)ccc2O[C@H]1CN(C)Cc1ccc(-c2ccccc2)cc1	nt	nt	nt	nt	0.2	nt	nt
O=C(C[C@@H]1C=C[C@@H](NC(=O)Nc2ccc(F)cc2)[C@H](CO)O1)NCc1cccc(F)c1	nt	-2.1	nt	nt	-0.1	nt	nt
C[C@@H]1CCCCO[C@H](CN(C)C(=O)CCCN(C)C)[C@@H](C)CN([C@H](C)CO)C(=O)c2cc(NC(=O)C3CCCCC3)ccc2O1	nt	0.5	nt	nt	1.2	nt	nt
NS(=O)(=O)c1ccc(N=Nc2ccc(=O)[nH]c2O)cc1	72.6*	nt	-44.8	1.6	-2.4	2.3	10*
COC(=O)c1ccccc1S(=O)(=O)N1CCC(C(=O)NC2CCCCC2)CC1	nt	-1.0	-5.1	-2.3	0.4	1.7	nt
Oc1[nH]c2ccc(Br)cc2c1N=NC(=S)N1CCOCC1	47.1*	2.1	10.4	-0.5	1.6	2.9	>38
CCCc1[nH]nc2c1C(c1cn[nH]c1-c1ccc(F)cc1)C(C#N)=C(N)O2 (stereo not given)	81.2*	1.1	-6.9	-7.6	nt	-1.4	7.06*
CCN1[C@@H]2c3ccc(-c4ccccc4)c(=O)n3C[C@@H]2[C@@H](CO)[C@@H]1C(=O)Nc1ccccc1	nt	20.6	nt	nt	1.4	nt	nt
COCC(=O)Nc1ccc2c(c1)OC[C@@H](C)N(C(=O)CC1CC1)C[C@@H](C)[C@H](OC)CN(C)C2=O	nt	-0.9	nt	nt	-0.4	nt	nt
C[C@H](CO)N1C[C@H](C)[C@@H](CN(C)CC2CCCC2)Oc2cc(C#CCN(C)C)ccc2S1(=O)=O	nt	nt	nt	nt	-1.7	nt	nt
SMILES	RecA intein inh	Mtb BioA inh	Rv3671c inh	FadD28 FP inh	TcdB GH inh	Mtb UGM inh	GFP chromophore
O=C(CCN1CCCCC1)NCC[C@H]1CC[C@H](NC(=O)C2CC2)[C@@H](CO)O1	nt	6.0	nt	nt	0.6	nt	nt
Cc1ccc(C2=NS(=O)(=O)N(C)C(C(=O)NC(C)c3ccccc3)=C2)cc1 (stereo not given)	-1.2	2.8	8.7	-3.6	1.7	-4.8	nt
COC(=O)C[C@H]1CC[C@H]2[C@@H](COc3ccc(NC(=O)c4cc(F)cc(F)c4)cc3C(=O)N2C)O1	nt	-1.4	nt	nt	nt	nt	nt
CCOC(=O)c1nnc(-c2ccccc2)nc1Sc1ccccc1Cl	39.5*	0.2	3.6	-4.1	nt	0.1	1.96*
COc1ccc(-c2[nH]nc3c2C(c2ccccc2OC(=O)N2CCOCC2)C(C#N)=C(N)O3)cc1 (stereo not given)	70.7*	1.3	-1.9	-6.4	nt	-3.2	21.1*
CCCC(=O)Nc1ccc2c(c1)C(=O)N(C)[C@H]1CC[C@H](CC(=O)Nc3cccc(F)c3)O[C@@H]1CO2	nt	nt	nt	nt	0.3	nt	nt
CCC(=O)N1[C@H](CO)[C@H]2c3ccccc3N(S(=O)(=O)c3ccc(F)cc3)C[C@H]21	nt	-2.2	nt	nt	0.4	nt	nt
C[C@@H]1CN([C@H](C)CO)C(=O)Cc2cc(NC(=O)Cn3cnnn3)ccc2O[C@@H]1CN(C)Cc1ccc2c(c1)OCO2	nt	-0.9	nt	nt	-0.2	nt	nt
CCOC(=O)/C=c1\s/c(=C(\C#N)C(N)=O)n(-c2ccccc2)c1=O	48.9*	0.1	-12.1	-1.5	-0.4	-2.0	24.2*
CC(=O)N(C1=C(N)C(=O)c2ccccc2C1=O)c1ccccc1	87.5*	0.1	-34.9	-2.1	-0.8	-2.3	4.34*
COc1ccccc1-c1cc(C(F)(F)F)nc(S(=O)(=O)CCCC(=O)N2CCOCC2)n1	47.6*	23.0	-8.9	-3.4	nt	4.5	16.2*
Nc1ccc(N2CCCCC2)c2nonc12	74.7*	1.5	-93.1	1.9	1.0	-1.0	10.7*
COc1ccc(Cl)cc1C(=O)OCC(=O)N(CC(C)C)c1c(N)n(Cc2ccccc2)c(=O)[nH]c1=O	3.2	2.0	3.2	-1.1	0.7	-0.8	nt
COc1ccc(NC(=O)N[C@@H]2CC[C@H](CC(=O)NC3CCC3)O[C@@H]2CO)cc1	nt	-0.8	nt	nt	1.7	nt	nt
COCC(=O)Nc1ccc2c(c1)C(=O)N(C)C[C@H](OC)[C@@H](C)CN(Cc1cccnc1)[C@H](C)CO2	nt	-0.6	nt	nt	-0.9	nt	nt
O=c1c(Cl)nc2cc(Cl)ccc2n1CCNc1ncc(C(F)(F)F)cc1Cl	67.1*	nt	6.4	-1.4	nt	-2.4	0.31*
Cc1noc(C)c1NC(=O)Nc1cccc2c1O[C@H](CN(C)Cc1ccc(C(F)(F)F)cc1)[C@H](C)CN([C@@H](C)CO)C2=O	nt	1.6	nt	nt	0.1	nt	nt
